# 3T3 cytotox: NIH 3T3 cell cytotoxicity; NIH 3T3 viability, CellTiter-Glo ATP luminescence, 48-72 h; AID 1345082; Potency, µM (top dose mostly 96.7 µM), without a hit: at the top dose activity change, negative = cytotoxicity, usual class: inhibitors; 94,000 compounds, 4.3% hits; active means well fitted curve in the direction sought with a large enough effect; inconclusive means small, poorly fitted or top-dose-only effect, or another doubt; inactive means no such curve, though single readings can be large; an effect the other way counts as inactive or inconclusive; further: on the % scale 0 is the no-effect control and ±100 the full control effect; nearly all actives have a fitted effect of over 55% in size
#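 Cytotoxicity is measured as loss of cellular ATP: NIH 3T3 cells (400/well) are exposed to compound for 48 or 72 hr at 37 °C, then CellTiter-Glo luminescence is imaged after 10 min at room temperature.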
# NPR1 antag: blocks ANP-stimulated signaling of human Npr1 receptor; 76,000 compounds, 1.6% hits; P16066; Potency, µM (top dose mostly 46.3 µM), for inactives: at the top dose activity change, negative = inhibition, actives largely listed as inhibitors; HEK293 hNpr1 GloSensor cGMP, ANP-stimulated luminescence; further: on the % scale 0 is the no-effect control and ±100 the full control effect; nearly all actives have a fitted effect of over 60% in size
#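 Compound pre-incubated 30 min at room temperature on GloSensor-loaded HEK293 cells stably carrying hNpr1 and the pGS-40F cGMP biosensor. Stimulation uses hNppA at 0.1 nM final; luminescence is taken at baseline and 20 min post-agonist.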
# HEK cytotox: cytotoxic compounds in HEK 293 cells; HEK 293 viability, ATP luminescence (CellTiter-Glo), 48-72 h; AID 1345083; Potency, µM (series often up to 115 µM), for the others: top-dose activity change, negative = cytotoxicity, most hits filed as inhibitors; 94,000 compounds, 6.6% hits; active means well fitted curve in the direction sought with a large enough effect; inconclusive means small, poorly fitted or top-dose-only effect, or another doubt; inactive means no such curve, though single readings can be large; an effect the other way counts as inactive or inconclusive; further: on the % scale 0 is the no-effect control and ±100 the full control effect; nearly all actives have a fitted effect of over 60% in size
#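 HEK 293 cells seeded at 250 cells/well were exposed to compound for 48 or 72 hr at 37 degree Celsius. Viability taken as ATP content by CellTiter-Glo luminescence.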
# FLuc inh: inhibitors of firefly (Photinus pyralis) luciferase; P08659; purified P. pyralis luciferase, luminescence, biochemical; Potency, µM (titrated, usually from 115 µM), usual class: inhibitors; 76,000 compounds, 2.5% hits; active means well fitted curve in the direction sought with a large enough effect; inconclusive means small, poorly fitted or top-dose-only effect, or another doubt; inactive means no such curve, though single readings can be large; an effect the other way counts as inactive or inconclusive; further: on the % scale 0 is the no-effect control and ±100 the full control effect; nearly all actives have a fitted effect of over 65% in size
#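 Purified P. pyralis luciferase (10nM final) in 50mM Tris acetate pH 7.5, 10mM Mg acetate, 0.01% Tween-20, 0.05% BSA with 10uM D-luciferin and 10uM ATP. Compounds titrated qHTS. Luminescence imaged on CCD.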
# Npr1 antag conf: confirmation of human Npr1 natriuretic peptide receptor antagonists; HEK293 hNpr1 cGMP GloSensor luminescence, ANP-stimulated; 1,400 compounds, 76% hits; Potency, µM (doses to about 57.6 µM), inactives show at the top dose activity change, negative = inhibition, actives largely listed as inhibitors; shares compounds with NPR1 antag; AID 1347044; further: nearly all actives have a fitted effect of over 70% in size
# Npr2 selectivity: antagonizes human Npr2, subtype selectivity check. shares compounds with NPR1 antag. HEK293 hNpr2 GloSensor cGMP luminescence, CNP-stimulated. 1,400 compounds, 67% hits. Potency, µM (series often up to 57.6 µM), inactives show at the highest dose activity change, negative = inhibition, hits mostly inhibitors; further: nearly all actives have a fitted effect of over 70% in size
# Target sequence (P20594 whole entry, looked up): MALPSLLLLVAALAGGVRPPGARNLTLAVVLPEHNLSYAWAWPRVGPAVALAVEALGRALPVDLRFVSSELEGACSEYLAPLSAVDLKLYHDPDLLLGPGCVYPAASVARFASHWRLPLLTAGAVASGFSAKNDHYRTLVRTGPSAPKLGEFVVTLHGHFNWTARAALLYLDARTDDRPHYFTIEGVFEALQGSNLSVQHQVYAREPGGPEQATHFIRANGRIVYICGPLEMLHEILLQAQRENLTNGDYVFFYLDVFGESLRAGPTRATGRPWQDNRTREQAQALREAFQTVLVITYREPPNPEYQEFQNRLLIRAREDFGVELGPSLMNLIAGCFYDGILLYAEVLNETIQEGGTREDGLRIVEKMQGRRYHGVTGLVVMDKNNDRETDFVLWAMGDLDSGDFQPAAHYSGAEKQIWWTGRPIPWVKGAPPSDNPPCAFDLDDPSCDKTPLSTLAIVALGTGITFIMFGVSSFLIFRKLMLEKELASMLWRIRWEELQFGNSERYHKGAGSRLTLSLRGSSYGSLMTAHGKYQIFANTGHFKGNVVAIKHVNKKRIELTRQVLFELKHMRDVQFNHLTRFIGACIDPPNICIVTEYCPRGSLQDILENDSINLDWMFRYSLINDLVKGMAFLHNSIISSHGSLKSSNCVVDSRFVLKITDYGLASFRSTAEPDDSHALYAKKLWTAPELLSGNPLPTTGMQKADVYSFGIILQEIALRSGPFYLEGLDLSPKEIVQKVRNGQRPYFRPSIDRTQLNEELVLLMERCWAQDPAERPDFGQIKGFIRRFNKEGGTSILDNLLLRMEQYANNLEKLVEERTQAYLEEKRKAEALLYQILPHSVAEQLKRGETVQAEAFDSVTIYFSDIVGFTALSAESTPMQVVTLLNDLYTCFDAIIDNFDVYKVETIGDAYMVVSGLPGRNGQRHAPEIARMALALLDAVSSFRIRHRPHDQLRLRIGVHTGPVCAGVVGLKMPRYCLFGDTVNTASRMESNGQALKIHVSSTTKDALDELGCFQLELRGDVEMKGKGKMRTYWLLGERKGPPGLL
# FLuc inh counter: FLuc enzyme inhibition, Npr1 counter-screen; shares compounds with NPR1 antag; purified FLuc enzyme, luminescence, Km substrate; Potency, µM (top dose mostly 57.6 µM), for the others: at the top dose activity change, negative = inhibition, most hits filed as inhibitors; 1,400 compounds, 0.7% hits; AID 1347047; active means well fitted curve in the direction sought with a large enough effect; inconclusive means small, poorly fitted or top-dose-only effect, or another doubt; inactive means no such curve, though single readings can be large; an effect the other way counts as inactive or inconclusive; further: 0% is about no effect
# GloSensor cGMP: counter-screen for Npr1 antagonists: GloSensor control cell line | shares compounds with NPR1 antag | HEK293 GloSensor cGMP, SNP-stimulated, luminescence | Potency, µM (titrated, usually from 57.6 µM), without a hit: at the highest dose activity change, negative = inhibition, hits mostly inhibitors | 1,400 compounds, 69% hits; further: on the % scale 0 is the no-effect control and ±100 the full control effect; nearly all actives have a fitted effect of over 70% in size
# The depositor's hits bear a star; i = inactive; ? = inconclusive; . = not tested or not shown; ! = a repeat was not active; [ ] = remark or other dose. In the library only some 11% were active in any assay of this set; here they are far more common. Unless noted, the call rests on the fitted dose curve. Potency means the concentration at half of the fitted maximal effect.
SMILES,3T3 cytotox,NPR1 antag,HEK cytotox,FLuc inh,Npr1 antag conf,Npr2 selectivity,FLuc inh counter,GloSensor cGMP
COc1ccc(C(=O)N2CCN(c3cc(-c4ccc(F)cc4)[nH]n3)CC2)cc1,?,?,?,i,22µM*,24µM*,3%,27µM*
O=S(=O)(c1ccc(Cl)cc1)N1CCOC[C@H](Oc2ccc(C(F)(F)F)cc2)C1,?,-24%,?,i,?,?,4%,?
COc1ccc(NC(=O)N[C@H]2CO[C@H]3[C@@H]2OC[C@H]3OC(=O)Nc2ccc(Oc3ccccc3)cc2)cc1,?,13µM*,18µM*,i,14µM*,17µM*,-10%,12µM*
COc1ccc(S(=O)(=O)N2CCc3c(C(=O)NCc4cccc(F)c4)cccc32)cc1,-25%,?,?,i,?,?,-13%,?
COc1ccc(C(=O)N[C@H]2CO[C@H]3[C@@H]2OC[C@H]3OC(=O)Nc2ccccc2)cc1,?,32µM*,63µM*,i,40µM*,35µM*,-9%[86.2 µM],35µM*
Cc1nc2c(c(-c3ccc(Cl)cc3)n1)CCN(C(=O)c1cccc(Cl)c1)CC2,?,?,?,i,.,.,.,.
COc1cc(OC)cc(C(=O)N2CCCN(c3cc(-c4ccc(Br)cc4)[nH]n3)CC2)c1,32µM*,11µM*,40µM*,i,24µM*,22µM*,-2%,27µM*
CCN1CCN(C(=O)c2ccc3nnc(-c4ccoc4)n3c2)CC1,-8%[138 µM],.,-4%[172 µM],.,.,.,.,.
Cc1noc(C)c1-c1cc2c(c(-c3ccccc3)c1)C(=O)N(C)C2,?,28µM*,40µM*,i,28µM*,18µM*,1%[86.2 µM],18µM*
CC(=O)N1CC(C(=O)NC(C)c2ccccc2)CC(c2cccc(C)c2)C1 (stereo not given),-17%,-1%,-18%,i,.,.,.,.
Cc1nn2c(c1-c1ccccc1C(N)=O)N(CCCc1ccccc1)CCC2,11µM*,1.1µM*,11µM*,i,2.8µM*,?,0%[86.2 µM],3.5µM*
O=C(Nc1ccc(Oc2ccccc2)cc1)c1cc2n(n1)CC(c1ccc(Cl)cc1)OC2 (stereo not given),-28%,3.5µM*,?,i,3.9µM*,4.8µM*,2%,3.9µM*
O=C(NC1CCN(c2ccc3nnc(-c4ccccc4)n3n2)C1)c1cccc(Cl)c1 (stereo not given),-23%,.,-7%,.,.,.,.,.
Cc1nn2c(c1-c1ccccc1[S+](C)(=O)[O-])N(CCCc1ccccc1)CCC2,?,18µM*,?,i,5.6µM*,25µM*,3%[86.2 µM],4.4µM*
COc1cccc(-c2ccc(CN3CCCC(c4nc5ccc(C)cc5c(=O)[nH]4)C3)cc2)c1 (stereo not given),28µM*!,11µM*,25µM*,i,17µM*,22µM*,-3%,17µM*
Nc1nc(NCc2ccc(Cl)cc2Cl)cc(C2CC(O)C2)n1 (stereo not given),?,7.1µM*,?,i,11µM*,19µM*,4%,9.7µM*
COc1cccc(-c2noc(CC3CCN(C(=O)c4ccc(F)c(F)c4)CC3)n2)c1,?,6.3µM*,?,i,4.8µM*,9.7µM*,0%,6.1µM*
COc1ccccc1C(=O)NC1CCN(c2cc(-c3ccc(Cl)cc3)[nH]n2)CC1,?,-22%,?,i,.,.,.,.
COc1cc(CN2CCC(C)(NC(C)=O)CC2)cc(Nc2ccccc2)c1,?,-1%[70.6 µM],?,i,.,.,.,.

# Assay outcomes from PubChem BioAssay.
